Measured values reported in the supplement of paper PMC10981050.
Several values for one entry are separate records, joined by “and”; a condition that tells them apart may be missing. Equal values may be shown once. Where a name gives a salt, the structure may show the parent alone.

Tests used:
Assay in all cases: cell viability relative to vehicle control; higher = less cytotoxic
Settings in all cases: 10 µM
K562 = system: K562
Procedure, shortened: (§1)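 Four leukaemia lines, as CRISPR-edited mutant clones and isogenic wild-type clones, were tested against Selleck bioactive, kinase and epigenetic probe libraries after removal of identity-inconsistent compounds. Cells were exposed to a single 10 µM dose for 48 h, and CellTiter-Glo luminescence was then read. Viability was calculated relative to the on-plate vehicle control.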

MARIMO = system: MARIMO
Procedure, shortened: as §1

MOLM14 = system: MOLM14
Procedure, shortened: as §1

OCI-AML2 = system: OCI-AML2
Procedure, shortened: as §1

| SMILES | cell viability (K562; SRSF2 genotype: SRSF2 P95H/wt) | cell viability (K562; SRSF2 genotype: SRSF2 wt/wt) | cell viability (MARIMO; SRSF2 genotype: SRSF2 P95H/wt) | cell viability (MARIMO; SRSF2 genotype: SRSF2 wt/wt) | cell viability (MOLM14; SRSF2 genotype: SRSF2 P95H/wt) | cell viability (MOLM14; SRSF2 genotype: SRSF2 wt/wt) | cell viability (OCI-AML2; SRSF2 genotype: P95H/wt) | cell viability (OCI-AML2; SRSF2 genotype: wt/wt) |
| --- | --- | --- | --- | --- | --- | --- | --- | --- |
| CC(C)CN(CC(=O)N1CCN(CC(OCc2ccc3ccccc3c2)c2ccc(Cl)cc2Cl)CC1)CC(C)C (stereo not drawn) | 73.4% and 83% | 79.2% | 54.3% | 43.2% | 56.2% | 71% | 36% | 41.8% |
| CCS(=O)(=O)N1CCC([C@@H](C)n2c(C)c(C(=O)NCc3c(OC)cc(C)[nH]c3=O)c3ccccc32)CC1 | 100% and 98.2% | 95.7% | 99.8% | 111% | 100% | 99% | 107% | 109% |
| CC(=O)NS(=O)(=O)c1ccc(N)cc1 [Sulfacetamide] | 98.7% and 98.1% | 111% | 90.8% | 96.3% | 103% | 103% | 98.4% | 106% |
| O=C(O)C[C@H](O)C[C@H](O)/C=C/c1c(C2CC2)nc2ccccc2c1-c1ccc(F)cc1 [Pitavastatin calcium (Livalo)] | 37.4% and 50.7% | 34.6% | 25.3% | 34.4% | 32.9% | 48.4% | 1.41% | 4.89% |
| O=C(Nc1ccc(OC(F)(F)F)cc1)c1sccc1NCc1ccnc2ccccc12 | 44.9% and 48.7% | 43.4% | 49.2% | 42.3% | 39% | 29.1% | 24% | 27.2% |
| Cc1ccc2nc(NC(=O)CSc3nc4c(c(=O)n3-c3ccccc3)SCC4)sc2c1 | 91.8% and 99.4% | 89.8% | 94% | 98.9% | 98.9% | 93.3% | 94.2% | 104% |
| NCCc1c[nH]cn1 [Histamine] | 96.1% and 97.6% | 91.1% | 84% | 93% | 56% | 63.6% | 81.6% | 82.4% |
| O=C(O)CC(O)C(=O)O (stereo not drawn) [Malic acid] | 82.4% and 82.1% | 83.7% | 99.6% | 88.9% | 77.2% | 101% | 102% | 104% |
| OC1CCC(Nc2ncc3nc(Nc4c(F)cc(F)cc4F)n([C@H]4CCOC4)c3n2)CC1 (stereo partly drawn) [Tanzisertib(CC-930)] | 101% and 111% | 114% | 116% | 103% | 91.8% | 109% | 117% | 122% |
| CCN(CC)CC(=O)Nc1c(C)cccc1C [Lidocaine hydrochloride] | 102% and 103% | 106% | 101% | 107% | 99.3% | 102% | 100% | 97.1% |
| O=c1cc(N2CCOCC2)oc2c(-c3cccc4c3sc3ccccc34)cccc12 | 89.7% and 97.5% | 88.3% | 93% | 87.3% | 60.5% | 51.9% | 52.5% | 66.4% |
| Cn1cc(-c2ccc3nnc(Sc4ccc5ncccc5c4)n3n2)cn1 | 92% and 94.2% | 96.6% | 90% | 101% | 98% | 99% | 98% | 94.3% |
| Cc1onc(-c2ccccc2Cl)c1C(=O)N[C@@H]1C(=O)N2[C@@H]1SC(C)(C)[C@@H]2C(=O)O [Cloxacillin sodium] | 102% and 109% | 97.6% | 102% | 106% | 102% | 106% | 105% | 108% |
| Cc1cnc(Nc2ccc(F)cc2Cl)nc1-c1c[nH]c(C(=O)NC(CO)c2cccc(Cl)c2)c1 (stereo not drawn) | 60.8% and 83.2% | 72.9% | 44.9% | 46% | 58.5% | 48.1% | 47.4% | 47.7% |
| CCCCCCCCCCCCCCCCOc1nc2ccc(C)cc2c(=O)o1 [Cetilistat] | 107% and 111% | 108% | 108% | 108% | 103% | 108% | 107% | 108% |
| C[C@H]1O[C@@H](O[C@H]2CC[C@@]3(C)[C@@H](CC[C@]4(C)[C@@H]3C=C[C@]35OC[C@@]6(CCC(C)(C)C[C@H]63)[C@H](O)C[C@]54C)[C@]2(C)CO)[C@H](O)[C@@H](O[C@@H]2O[C@H](CO)[C@@H](O)[C@H](O)[C@H]2O)[C@H]1O [Saikosaponin D] | 6.69% and 0.65% | 0.4% | 14% | 3.54% | 0.86% | 0.86% | 10.2% | 12.9% |
| COC(=O)C1=C(C)NC(C)=C(C(=O)OCC(C)C)C1c1ccccc1[N+](=O)[O-] (stereo not drawn) [Nisoldipine] | 80.1% and 83.8% | 80.3% | 56.3% | 58.6% | 41.7% | 34.7% | 41.2% | 55.3% |
| Cc1cc(Cl)ccc1OCCCC(=O)NO [Droxinostat] | 83.6% and 88.4% | 85.2% | 76.4% | 89.8% | 84.8% | 87.1% | 79.3% | 80.7% |
| CN1CCN(c2ccc3nc(-c4c(N)c5c(F)cccc5[nH]c4=O)[nH]c3c2)CC1 [Dovitinib Dilactic acid (TKI258 Dilactic aci] | 6.48% and 13.2% | 8.9% | 10.8% | 12.8% | 0.16% | 0.07% | 0.15% | 0.51% |
| C=C[C@]1(C)C[C@@H](OC(=O)CSC(C)(C)CNC(=O)[C@H](N)C(C)C)[C@]2(C)[C@H](C)CC[C@]3(CCC(=O)[C@H]32)[C@@H](C)[C@@H]1O [Valnemulin HCl] | 83.2% and 84.6% | 75.3% | 74% | 74.9% | 80.8% | 80% | 60.7% | 65.5% |
| COc1ccc(-c2cc(=O)c3c(O)cc(OC4OC(CO)C(O)C(O)C4OC4OC(C)C(O)C(O)C4O)cc3o2)cc1O (stereo not drawn) [Neodiosmin] | 93.3% and 85.3% | 90.1% | 94.6% | 97% | 97.6% | 100% | 89.8% | 94.4% |

| SMILES | cell viability (K562; SRSF2 genotype: SRSF2 P95H/wt) | cell viability (K562; SRSF2 genotype: SRSF2 wt/wt) | cell viability (MARIMO; SRSF2 genotype: SRSF2 P95H/wt) | cell viability (MARIMO; SRSF2 genotype: SRSF2 wt/wt) | cell viability (MOLM14; SRSF2 genotype: SRSF2 P95H/wt) | cell viability (MOLM14; SRSF2 genotype: SRSF2 wt/wt) | cell viability (OCI-AML2; SRSF2 genotype: P95H/wt) | cell viability (OCI-AML2; SRSF2 genotype: wt/wt) |
| --- | --- | --- | --- | --- | --- | --- | --- | --- |
| OC[C@H]1O[C@H](O[C@H]2[C@H](O)[C@@H](O)C(O)O[C@@H]2CO)[C@H](O)[C@@H](O)[C@@H]1O (mixture of isomers) [Maltose] | 96.1% and 91.6% | 99.6% | 102% | 102% | 98.9% | 98.9% | 96.6% | 104% |
| CCN(CC)CC#CCOC(=O)C(O)(c1ccccc1)C1CCCCC1 (stereo not drawn) [Oxybutynin chloride] | 94.9% and 97.5% | 88.6% | 79.8% | 96% | 83% | 101% | 80.8% | 91.8% |
| CNCCc1ccccn1 [Betahistine] | 102% and 100% | 102% | 100% | 103% | 101% | 105% | 102% | 105% |
| CC1CNc2c(cccc2S(=O)(=O)N[C@@H](CCCNC(=N)N)C(=O)N2CC[C@@H](C)C[C@@H]2C(=O)O)C1 (stereo partly drawn) [Argatroban Monohydrate] | 103% and 94.3% | 96.2% | 96.9% | 103% | 97.8% | 106% | 93.6% | 94% |
| COC1=C2C[C@@H](C)C[C@H](OC)[C@H](O)[C@@H](C)/C=C(\C)[C@H](OC(N)=O)[C@@H](OC)/C=C\C=C(/C)C(=O)NC(=CC1=O)C2=O [Geldanamycin] | 15.4% and 22.8% | 24.4% | 26.4% | 19.1% | 1.24% | 1.11% | 1.59% | 10.6% |
| OCCOCCN1CCN(C(c2ccccc2)c2ccc(Cl)cc2)CC1 (stereo not drawn) [Hydroxyzine 2HCl] | 90.8% and 99.8% | 96.4% | 85.2% | 88.6% | 86.6% | 95% | 95.4% | 86.1% |
| NC(=O)Cc1c[nH]c2ccccc12 [Indole-3-acetamide] | 97.9% and 97.4% | 107% | 98% | 100% | 92.9% | 103% | 107% | 115% |
| COc1nc(OCc2cccc(-c3ccccc3)c2C)ccc1CNCCNC(C)=O [BMS202 (PD-1/PD-L1 inhibitor 2)] | 10.8% and 26.5% | 32.6% | 60.9% | 59% | 41.6% | 31.9% | 53.5% | 51.3% |
| Cn1c([N+](=O)[O-])cnc1COC(N)=O [Ronidazole] | 95.1% and 89% | 92.3% | 97.3% | 97.3% | 96% | 99.5% | 90.8% | 102% |
| Nc1ncnc2c1nc(Br)n2[C@@H]1O[C@@H]2COP(=O)(O)O[C@H]2[C@H]1O [8-Bromo-cAMP] | 66.5% and 72.5% | 66.5% | 86.2% | 96.1% | 65.9% | 60% | 79.8% | 93.2% |
| CC12CCC(C1)C(C)(C)C2O (stereo not drawn) [Fenchyl Alcohol] | 105% and 94.5% | 91.5% | 89.9% | 100% | 96.4% | 96.6% | 91.5% | 89.1% |
| OCC1OC(Oc2ccc(O)cc2)C(O)C(O)C1O (stereo not drawn) [alpha-Arbutin] | 99.8% and 105% | 98.6% | 104% | 111% | 103% | 109% | 98.8% | 101% |
| O=C1c2c(O)ccc(O)c2C(=O)c2c(NCCNCCO)ccc(NCCNCCO)c21 [Mitoxantrone 2HCl] | 3.59% and 6.17% | 3.76% | 4.5% | 1.79% | 0.19% | 0.15% | 0.48% | 7.36% |
| CC(=O)O[C@@H]1CC[C@@]2(C)[C@@H](CC[C@]3(C)[C@@H]2C(=O)C=C2[C@@H]4[C@@H](C)[C@H](C)CC[C@]4(C)CC[C@]23C)[C@@]1(C)C(=O)O | 99.7% and 94.1% | 83.4% | 106% | 101% | 74.3% | 82.3% | 87.1% | 90.6% |
| Cc1ccc(-n2sc(=O)n(Cc3ccc(F)cc3)c2=O)cc1 | 78.6% and 73.5% | 78% | 67.2% | 72.6% | 47.6% | 61.8% | 50.6% | 50.9% |
| CC(C)(C)C(=O)OCOP(=O)(COCCn1cnc2c(N)ncnc21)OCOC(=O)C(C)(C)C [Adefovir Dipivoxil (Preveon, Hepsera)] | 59.1% and 71.3% | 75.8% | 30.7% | 36.8% | 0.75% | 0.59% | 0.85% | 2.98% |
| CC(=O)c1ccc(C)cc1O [2'-Hydroxy-4'-methylacetophenone] | 97.1% and 95% | 104% | 95.6% | 103% | 102% | 102% | 94.5% | 107% |
| COc1cc2c(cc1OC)[C@@H]1Cc3ccc(OC)c(OC)c3CN1CC2 [Tetrahydropalmatine hydrochloride] | 89.6% and 96.5% | 95.6% | 91.4% | 93.7% | 93.4% | 101% | 103% | 83.9% |
| CCc1ccc(C(=O)C(C)CN2CCCCC2)cc1 (stereo not drawn) [Eperisone hydrochloride] | 91.5% and 94.7% | 93.1% | 81.3% | 95.5% | 38.1% | 70% | 33.5% | 47.8% |
| CCC[C@@H]1C[C@@H](C(=O)N[C@@H]([C@H]2O[C@H](SC)[C@H](O)[C@@H](O)[C@H]2O)[C@@H](C)O)N(C)C1 [Lincomycin hydrochloride (Lincocin)] | 102% and 79.7% | 82.2% | 88.7% | 95.2% | 92.6% | 91.7% | 79.5% | 93.9% |
